Consider 27 molecules from PubChem BioAssay (EPA / NIEHS).

The source made the active and inactive calls. How the source made its calls: active means hit-call score of the fitted dose curve at least 0.9, where 1 is the maximum; inactive means score below 0.9.

This experiment in a line: BSK_LPS_PGE2: BioMAP Diversity Plus: LPS Assay for Prostaglandin E2 (PGE2) Biomarker Activity (AID 2283082).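 On AC50: secreted prostaglandin E2 measured by ELISA in LPS-stimulated co-culture.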 To be noted: primary human HUVEC with PBMC; actives raise or lower the signal. The essentials:
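Primary human endothelial cells and blood mononuclear cells, co-cultured with LPS, receive test chemical; PGE2 ELISA follows at 24 h, with SRB-stained parallel cultures flagging cytotoxicity.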
Take `CCCCN1C(=O)[C@@H]([C@H](O)C2CCCCC2)NC(=O)C12CCN(Cc1ccc(Oc3ccc(C(=O)O)cc3)cc1)CC2`: the result was inactive. On the same count and under the same terms, in the case of `C[Si](C)(C)C(F)(F)C(F)(F)C(F)(F)F` it was “inactive”; in that of `OCc1c[nH]c2ccccc12`, “inactive”. Take `C[C@]12C=CC(=O)C=C1CC[C@H]1[C@@H]3C[C@@H](O)[C@](O)(C(=O)CO)[C@@]3(C)C[C@H](O)[C@@]12F`: the outcome was inactive. Still for that read-out and setting: in the case of `S=P(N1CC1)(N1CC1)N1CC1` it was “inactive”; in that of `CCCOc1ccc(S(=O)(=O)N2CCN(CC)CC2)cc1-c1nc2c(CC)n(Cc3ccccn3)nc2c(=O)[nH]1`, “inactive”. Still for that read-out and setting: in the case of `Cc1ccc(S(=O)(=O)NC(=O)NN2CCCCCC2)cc1` it was “inactive”.

The AC50 is the concentration giving half of the maximal activity seen. As to `CC(C)c1nnc2ccc(-c3ocnc3-c3cc(F)ccc3F)cn12`, the AC50 was 0.346 µM (active).

Turning to `CCCCCCCCCCCCCCO`, the outcome was inactive. Consider `OC[C@H]1O[C@@](CO)(O[C@H]2O[C@H](CO)[C@@H](O)[C@H](O)[C@H]2O)[C@@H](O)[C@@H]1O`, for which the result was inactive. The same measure, in the same setting: in the case of `COCc1nnc(-c2ccc[n+]([O-])c2)n1-c1c(Cl)c(Cl)cc2[nH]c(=O)c(=O)[nH]c12` it was “inactive”; in that of `O=C(Cl)C(F)(F)C(F)(F)C(F)(F)C(=O)Cl`, “inactive”.

As to `OC(CCl)CCl`, the result was inactive.

With `CCn1nc(C)c2c1C(=O)NCC(c1ccc(O)cc1)=N2`, the outcome was inactive. Regarding `O=S1(=O)CCCO1`, the result was inactive. On the same count and under the same terms, in the case of `c1ccc(C(O[C@@H]2CCCN(CCc3ccc4c(c3)OCO4)C2)c2ccccc2)cc1` it was “inactive”; in that of `O=S(=O)(O)CCC(F)(F)C(F)(F)C(F)(F)C(F)(F)C(F)(F)C(F)(F)F`, “inactive”; in that of `NC(=O)N1c2ccccc2C=Cc2ccccc21`, “inactive”. On the same count and under the same terms, in the case of `c1ccc2c(c1)-c1cccc3c1c-2cc1ccccc13` it was “inactive”; in that of `CCOc1ccc2[nH]cc(C(=O)NCc3ccccc3)c(=O)c2n1`, “inactive”. With `CCc1ccc(O)c(C(C)(C)C)c1`, the AC50 was 25.3 µM (active). In the case of `CCc1cccc(CC)c1N`, the result was inactive. The same measure, in the same setting: in the case of `FC(F)=C(F)C(F)(F)C(F)(F)C(F)(F)C(F)(F)C(F)(F)C(F)(F)F` it was “inactive”; in that of `NNC(=O)c1ccncc1`, “inactive”. Same read-out and setting: in the case of `OC[C@H]1O[C@@H]2O[C@H]3[C@H](O)[C@@H](O)[C@@H](O[C@H]4[C@H](O)[C@@H](O)[C@@H](O[C@H]5[C@H](O)[C@@H](O)[C@@H](O[C@H]6[C@H](O)[C@@H](O)[C@@H](O[C@H]7[C@H](O)[C@@H](O)[C@@H](O[C@H]1[C@H](O)[C@H]2O)O[C@@H]7CO)O[C@@H]6CO)O[C@@H]5CO)O[C@@H]4CO)O[C@@H]3CO` it was “inactive”. As to `CCCCCCCC1CCC(=O)O1` (configuration not stated), the result was inactive. On the same count and under the same terms, in the case of `OCC(CO)(CO)CO` it was “inactive”.
